# In PubChem BioAssay:
# System: XIP peptide (Xip251-270)
# Experiment: small-molecule binders of XIP peptide, primary screen, biochemical, small-molecule microarray, fluorescence 635/667 nm, 0.5 µg/mL protein (AID 1183)
# Conditions: small-molecule microarray binding, fluorescence 635 nm; higher = more signal
row,Compound,composite z-score
1,CN(C)CCCNC(=O)[C@@H]1c2ccccc2C(=O)N(Cc2ccccc2)[C@H]1c1ccc(CO)cc1,-0.32
2,COc1ccc([Si](C)(C)[C@H]2[C@H](CC(=O)N3CCC[C@H]3CO)O[C@@]3(C(=O)N(Cc4cccc(N5C(=O)COc6ccccc65)c4)c4ccccc43)[C@@H]2C)cc1,0.74
3,C=CC[C@]1(C(=O)NCc2ccccc2)N=C(c2ccc(OCCCO)cc2)O[C@H]1c1ccccc1,0.776
4,COC(=O)[C@@]1(Cc2ccc(F)cc2)[C@H]2c3cc(C(=O)N(C)C)n(Cc4ccc(OC)c(OC)c4)c3C[C@H]2CN1C(=O)c1ccccc1,0.835
5,O=C(CS)NCCCCCNC(=O)[C@H]1C[C@H]2C(=O)N3CCC[C@H]3C(=O)N2[C@H]1c1cccc(OCCO)c1,0.887
6,Cn1cccc1C(O)C1C=CC2C(=O)NC(=O)C2N1Nc1ccccn1 (stereo unspecified),0.916
7,O=C1O[C@@H](c2ccccc2)[C@@H](c2ccccc2)N2[C@@H](c3ccc(OCCO)cc3)[C@]3(C(=O)Nc4ccccc43)[C@@H](C(=O)N3CCN(c4ncccn4)CC3)[C@H]12,0.812
8,COC(=O)c1c(CC[C@@H](CO)NC(=O)N[C@H](Cc2ccccc2)Cn2cc(-c3ccccc3N)nn2)oc(C(C)=O)c1C(=O)OC,0.0678
9,COC(=O)[C@@H]1N=C(c2ccc(OCCCO)cc2)O[C@@H]1c1ccccc1N=[N+]=[N-],0.806
10,CCOC(=O)C1=CC[C@H]2C(=O)N(CC)C(=O)[C@@H]12,0.343
11,C=C(/C(=C/C[C@H](OC(C)=O)c1ccc(OCCO)cc1)c1cnc2ccccc2c1)C(C)C,0.605
